Values joined by “and” are separate entries in the source; they are usually repeats but may differ in a detail not shown here. Equal values may be shown once. Among all 73,000 compounds or so, about 2,500 (3.4%) were called active. About 7% were inconclusive and are not listed. For the sample, actives were picked, then their nearest neighbours and some compounds at random. Values without a mark were called inactive. Calls come from the whole dose curve; as a rule, active = well fitted inhibition curve with a large enough effect; inconclusive = small, poorly fitted or top-dose-only effect; inactive = no such curve, though single readings can be large or run the other way.
target: 3-hydroxyacyl-CoA dehydrogenase type-2 (Homo sapiens) (UniProt Q99714); test: qHTS Assay for Inhibitors of HADH2 (Hydroxyacyl-Coenzyme A Dehydrogenase, Type II); settings: recombinant HADH2, NADH fluorescence, beta-hydroxybutyryl-CoA; series mostly up to 57.1 µM; activity change, negative = inhibition: at the top concentration; note: nearly all actives have a fitted effect of over 60% in size
Sequence (Q99714 whole entry, looked up): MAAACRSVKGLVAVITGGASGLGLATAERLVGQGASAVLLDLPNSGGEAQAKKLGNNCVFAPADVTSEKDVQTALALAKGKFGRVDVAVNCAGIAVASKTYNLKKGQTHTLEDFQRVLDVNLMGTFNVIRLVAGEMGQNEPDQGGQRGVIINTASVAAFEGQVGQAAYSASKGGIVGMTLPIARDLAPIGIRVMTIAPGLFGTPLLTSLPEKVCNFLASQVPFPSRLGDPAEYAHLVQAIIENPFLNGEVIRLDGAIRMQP
Sequence (Q99714 whole entry, looked up): as above
Source text: Assay Overview: NIH Molecular Libraries Screening Centers Network [MLSCN] NIH Chemical Genomics Center [NCGC] Structural Genomics Consortium [SGC] Grant Number: None HADH2: Hydroxyacyl-Coenzyme A dehydrogenase, type II, was supplied by researchers at the Structural Genomics Consortium, Oxford University lab (PI Udo Oppermann). The mitochondrial enzyme 17-hydroxysteroid dehydrogenase type 10 (HSD17-10) previously classified as type II hydroxyacyl-CoA dehydrogenase (HADH2) catalyzes the NAD+ dependent oxidation of a variety of substrates including acyl-CoAs, androgens and neurosteroids as well as bile acids(Shafqat N, Marschall HU, Filling C, et al. Biochemical Journal. 2003;376(Pt 1):49-60). The role in neurodegeneration by binding to amyloid-peptide led to its identification (Oppermann UC, et al FEBS Letters. 1999;451(3):238-242 and Yan SD, et al. Nature. 1997;389(6652):689-695), and mutations in its gene appear to be causative for 2-methyl-3-hydroxybutyryl-CoA dehydrogenase deficiency (Ofman R, et al. American Journal of Human Genetics. 2003;72(5):1300-1307). The enzyme was produced by E.coli fermentation as His-tagged recombinant for the purpose of X-ray structure determination, and had been mass-spectrometry characterized. Inhibition of HADH2 activity was screened by utilizing beta-hydroxybutyryl coenzyme A as an electron donor and NAD+ as an electron acceptor/cofactor. An increase in the fluorescence intensity due to conversion of NAD+ to NADH was used to measure the enzyme activity.
Assay Protocol: Buffer: 100 mM Tris-HCl pH 9.0, containing 0.01 % Tween-20. Reagents/Controls: Buffer in columns 3 and 4 as negative control (no enzyme). Substrate/cofactor solution: 1 mM NAD+ and 90 uM beta-hydroxybutyryl coenzyme A (Sigma-Aldrich, St. Louis, MO) final concentrations dispensed throughout the plate. Enzyme: 20 nM HADH2 final concentration in columns 1, 2, 5-48. Column 1 is neutral (100% activity). Column 2 contained titration of apomorphine (Sigma-Aldrich, A 4393, PubChem CID 2215, top concentration 500 uM, then 1:2 dilution in duplicate) Assay Steps: Three uL of enzyme were dispensed to 1536-well Greiner black solid bottom plates. Compounds and controls (23 nL) were transferred via Kalypsys PinTool. The plates were incubated for 15 min at room temperature, and then 1 uL of substrate/cofactor solution was added to start the reaction. The plates were immediately transferred to and read every 30 seconds for 4 min on ViewLux High-throughput CCD imager (Perkin-Elmer) using 360 nm excitation and 450 nm emission fluorescence protocol. The fluorescence intensity difference between the last and the first time points was used to compute reaction progress.
% is set by controls: 0 for no effect and ±100 for the full control effect; potency is the fitted concentration of half-maximal effect.

Row | Structure (SMILES) | activity change, negative = inhibition | Potency
1 | COc1ccc(OC)c(Nc2nc(-c3ccc(O)c(O)c3)cs2)c1 |  | 0.126 µM (active)
2 | CC(C)c1cc(CN(C)C)c(O)c(C(C)(C)C)c1 | -0.755% [at 11.4 µM] | 
3 | CN1CCN2c3ccccc3Cc3ccccc3[C@@H]2C1 |  | inactive
4 | CN(c1ccccc1)c1ccc(/C=c2\s/c(=C(/C#N)C(=O)C(C)(C)C)n(Cc3ccco3)c2=O)cc1 | -22.8% | 
5 | O=c1c2cc3c(=O)n(CC4CCCO4)c(=O)c3cc2c(=O)n1CC1CCCO1 (stereo not drawn) |  | inactive
6 | COc1ccc(N2CCN(C3CC(=O)N(c4ccc5c(c4)OCCO5)C3=O)CC2)cc1 (stereo not drawn) | 8.93% | 
7 | CCc1cc(=O)oc2cc(C)cc(OC(C)C(=O)O)c12 (stereo not drawn) |  | inactive
8 | C[C@@H](c1ccccc1)N1C(=O)[C@H]2[C@H]3[C@H](O)[C@H](O)C/C(=N/OC[C@@H](O)COCc4ccco4)[C@@H]3CC[C@@H]2C1=O | 7.28% [at 11.4 µM] | 
9 | Cc1ccc(S(=O)(=O)NCc2nc3ccccc3c(=O)n2N)cc1 | 9.48% | 
10 | CCC(=O)Nc1ccc(C(=O)Nc2ccc3c(c2)C(=O)N(CC2CCCO2)C3=O)cc1 (stereo not drawn) |  | 10 µM (active)
11 | CCCc1[nH]nc2c1C(c1ccc(Br)s1)C(C#N)=C(N)O2 (stereo not drawn) |  | 10 µM (active)
12 | CN(C)CCCNC(=O)c1ccc2[nH]c3ccccc3c2c1 |  | 25.1 µM (active)
13 | Cc1nc2cnc(N3CCN(C)CC3)nc2n(CCC#N)c1=O | 46.9% | 
14 | COC(=O)c1ccccc1NC(=O)c1ccccc1NS(C)(=O)=O | -21.3% | 
15 | Cc1cc(C(F)(F)F)nn1-c1nc(-c2ccco2)cc(C(F)(F)F)n1 | -14.2% | 
16 | Nc1ccc2c3c(cccc13)C(=O)NC2=O | 12.8% | 
17 | CCCc1[nH]nc2c1C(c1ccc(OC)c(Cn3nc(C)c(Br)c3C)c1)C(C#N)=C(N)O2 (stereo not drawn) | -1.8% | 
18 | CCOC(=O)c1cc2n(c1C)-c1ccccc1C2=O | 5.2% | 
19 | Cn1c(C(=O)N2CCC(C(N)=O)CC2)cc2c(=O)n(C)c3ccccc3c21 | 7.8% | 
20 | CC(C)[C@@H](CC(=O)N[C@@H]1CCNC[C@H]1C(=O)N[C@H](CC(=O)N[C@@H](CCC(=O)O)CC(=O)O)Cc1ccccc1)NC(=O)C[C@H](CO)NC(=O)[C@@H]1CNCC[C@H]1N | -15.2% | 
21 | COc1ccc(/C=C/NC(=O)c2ccc(OC)cc2)cc1 | -13.3% [at 11.4 µM] | 
22 | COc1ccc(CCn2c(=N)c(C(=O)NCc3ccco3)cc3c(=O)n4cccc(C)c4nc32)cc1 | 3.86% | 
23 | O=C1C(c2[nH]c3ccccc3c2O)=Nc2ccccc21 | 13.6% | 
24 | COC(=O)C1=C(C)N(Cc2ccccc2)C2=C3C(=O)N(c4ccccc4)C(=O)C3[C@@](O)(C(=O)OC)C(=O)N2C1c1ccccc1 (stereo partly drawn) | 10.1% [at 11.4 µM] and 2.48% [at 11.4 µM] | 

Row | Structure (SMILES) | activity change, negative = inhibition | Potency
25 | CCCC(=O)Nc1cccc(-c2cn3ccsc3n2)c1 | 5.86% | 
26 | C[C@@H]1O[C@@H](O[C@@H]2[C@@H](O)[C@H](OCCc3ccc(O)c(O)c3)O[C@H](CO[C@@H]3O[C@H](CO)[C@@H](O)[C@H](O)[C@H]3O)[C@H]2OC(=O)/C=C/c2ccc(O)c(O)c2)[C@H](O)[C@H](O)[C@H]1O |  | 0.1 µM (active)
27 | COc1ccc(Oc2ncc3nc(-c4ccc(F)cc4)c(=O)n(C)c3n2)cc1 | 4.58% | 
28 | c1ccc(-n2nnnc2N2CCOCC2)cc1 | 5.51% | 
29 | COC(=O)c1ccc(C(NC(=O)OCc2ccccc2)/C(C)=C/[C@@H](C)C(=O)NCc2cc(C)on2)cc1 (stereo partly drawn) | 6.01% | 
30 | Cc1csc(NC(=O)CN2CCCCCC2)n1 | -0.72% | 
31 | CCCCn1c(SCC(=O)NCC2CCCO2)nc2ccc(N3CCOCC3)cc2c1=O (stereo not drawn) |  | 10 µM (active)
32 | COc1cccc(-c2nc(Nc3ccncc3)c3ccccc3n2)c1 | 9.47% | 
33 | COc1ccc(C(=O)Nc2nncs2)c(OC)c1 | -22.5% | 
34 | Cc1cccc(-n2ncc3c(N4CCc5ccccc54)ncnc32)c1 |  | 3.16 µM (active)
35 | Cc1ccc(-n2ncc3c(N4CCN(c5ccc(F)cc5)CC4)ncnc32)c(C)c1 | 9.76% | 
36 | O=c1cc(-c2ccccc2)[nH]c2nc(Cl)ccc12 |  | 25.1 µM (active)
37 | COC(=O)c1ccc2c(=O)n(CC3CCCO3)c(=S)[nH]c2c1 (stereo not drawn) | -4.1% | 
38 | COCCNc1cc(-c2c(C)noc2C)ncn1 | 2.69% | 
39 | COc1ccc(CCn2c(-c3ccco3)nc3nc4ccccc4nc32)cc1OC | -13.7% | 
40 | CCN(CC)CCCCn1c(-c2ccccc2)nc2c(N3CCOCC3)nc(C)nc21 | -22.3% | 
41 | CCOC(=O)Cc1csc(NC(=O)Nc2ccccc2)n1 | -0.891% | 
42 | Cc1ccccc1N1CCN(S(=O)(=O)C[C@@]23CC[C@H](C[C@H]2NC(=O)[C@@H](N)CCS(C)(=O)=O)C3(C)C)CC1 | -9.48% | 
43 | CCC[C@H]1C(=O)N2C(N(C)C)=Nc3ccc(C)cc3N2C1=O | 2.69% [at 25.6 µM] | 
44 | CCOc1nc(OCC)nc(-n2cc(-c3ccccc3)nn2)n1 | 5.08% | 
45 | Fc1ccc(-c2nnc(CSc3nnc(-c4ccc5c(c4)OCO5)o3)o2)cc1 | 6.68% | 
46 | Cc1ccnc(N)c1 | 10.4% | 
47 | O=C(Oc1ccc2c(c1)CN(Cc1ccccc1)CO2)c1ccccc1 | -11.9% [at 11.4 µM] | 
48 | CC(C)[C@@H](OCc1ccccc1)[C@H](C)/C=N\OC[C@@H](C)[C@H](OCc1ccccc1)C(C)C | 1.49% [at 11.4 µM] | 

Source: PubChem BioAssay AID886 (National Center for Advancing Translational Sciences (NCATS), 2007)
